# Screening results deposited in PubChem BioAssay by Broad Institute.
# Not all results are given here.
# aSyn 5UTR act: Activators working through SNCA 5'UTR binding (MLPCN); alpha-synuclein 5'UTR reporter, activators screen; activity score, % (tested at 7.5 µM), hits read low; hit rate 7.1% among 300,000; in the data active = activity score below about -60%
# Numbers stand for hits; – = inactive.
SMILES,aSyn 5UTR act
CCOc1ccc(C(=O)CSCCC(=O)O)cc1,–
Nc1cc(C(F)(F)F)ccc1C(=O)O,-62
Cc1cccc(Nc2nc(N)nc(CSC(=S)N3CCOCC3)n2)c1,-108
Cc1cc(C(=O)COC(=O)c2ccc(Cl)c(S(N)(=O)=O)c2)c(C)n1C1CC1,-143
COc1ccccc1CN=C1Nc2ccccc2CS1,-148.9
CC(C)CSC1=NSC2=NC(=O)/C(=C\c3cccs3)C(=N)N12,-69
Cc1cc(NC(=O)c2ccco2)ncc1NC(=O)Cc1ccccc1,-118.5
CN(Cc1nc(-c2cccc(Cl)c2)no1)C1CCOCC1,-121
CCCOc1cccc(C(=O)Nc2ccc(Br)cc2F)c1,-161
COc1ccc(C(=O)NCCOc2ccccc2Cl)c(OC)c1OC,-153.9
O=C(Nc1nnc(CCc2ccccc2)s1)c1ccco1,-87
Brc1ccc(N=NNc2ccccc2)cc1,-188
CCC(=O)N1CCC(c2ccc(OC)cc2)=N1,-75
Cc1cc(C(=O)CSc2cccc[n+]2[O-])c(C)n1-c1ccc(Br)cc1,-150.0
C/C(CC(=O)Nc1ccc2c(c1)OCCO2)=N\NC(=O)C(=O)Nc1ccccc1C,-73.7
CCOC(=O)c1sc(NC(=O)c2cccc(S(=O)(=O)N3c4ccccc4CC3C)c2)cc1C (configuration not stated),–
COc1ccc(C2=Nn3c(nnc3-c3ccco3)SC2)cc1OC,–
COc1cc(C(=O)O/N=C(\N)Cc2ccc([N+](=O)[O-])cc2)cc(OC)c1OC,–
Cc1ccc(-c2nc3ccccc3s2)cc1S(=O)(=O)N1CCCC1,-63
CCN(CC)CCNC(=O)c1ccc(NC(=O)c2ccc(S(=O)(=O)N3CCCCCC3)cc2)cc1,-64
COCCCNC(=O)C1CCN(C(=O)c2oc3cc4sc(N(C)C)nc4cc3c2C)CC1,-93
Cc1ccc(C(=O)Nc2ccc3c(c2)OCO3)cc1NC(=O)c1ccco1,-71
O=C(Nc1ccccc1)C(=O)Nc1ccc2c(c1)N(C(=O)C1CC1)CCC2,-121
Cc1cccc(-c2nsc(SCC(=O)N3CCCC3)n2)c1,-140
CC(C)(C)OC(=O)N/N=C/c1ccc(Br)cc1,-132
SMILES,aSyn 5UTR act
COc1cc(OC)cc(C(=O)NCC(=O)OCc2nc3ccccc3s2)c1,-184.3
CCc1nc2ccc(C(=O)NC3CCC(C)CC3)cc2nc1CC (configuration not stated),-86
COC(=O)c1c(NC(C)=O)sc(C(=O)Nc2ccccc2)c1C,-85
CC(C)Oc1cccc(-c2cc(C(=O)NC(=S)N(C)c3ccccc3C(=O)O)c3ccccc3n2)c1,-75
COc1ccc(/C=N/NC(=S)Nc2ccccc2[N+](=O)[O-])cc1O,-131
CC1CCN(CCc2nc3cc(NC(=O)Nc4ccccc4)ccc3n2C)CC1,-84
Cc1cc(C(=O)Nc2ccc(Br)cc2)cs1,-130.1
Cc1ccc2[nH]c(-c3cccc(N)c3)cc2c1,-209.2
O=C(NC(=S)Nc1ccccc1[N+](=O)[O-])c1ccccc1,-136
COc1ccccc1NC(=O)CSc1nnc(-c2ccccc2)o1,-90
CC(C)(C)c1ccc(OCCn2ccccc2=O)cc1,-154
CCc1ccc(NC(=S)N2CCCCCCC2)cc1,-123
COc1cccc(NC(=O)c2cccs2)c1,-155
Cc1ccc2oc(-c3ccco3)cc(=O)c2c1,-170.5
Cc1cc(Cl)c(O)c(-n2nc3ccccc3n2)c1,-142.9
CC1CCN(c2ccc(NC(=O)c3cccnc3)cc2)CC1,-149
O=C(Nc1nnc(S(=O)(=O)N2CCOCC2)s1)c1cccc(F)c1,-102
Cc1ccc(S(=O)(=O)c2cc3c(=O)n4ccccc4nc3n(CCc3ccccc3)c2=N)cc1,-231
COc1ccc(CC(=O)Nc2cccc(-c3nnc(-c4cccc(C)c4)o3)c2)cc1OC,-187
COc1cc(OC)cc(C(=O)Oc2ccc(/C=N/Nc3nc4ccccc4s3)cc2OC)c1,-513
CC(c1ccccc1)c1nnc(NC(=O)c2ccc3c(c2)OCO3)s1 (configuration not stated),-139
O=C(Nc1cc(Cl)ccc1-n1cncn1)c1ccc([N+](=O)[O-])o1,-70
CCN(CC)CCn1c2ccccc2c2cnc(N)c(C#N)c21,-655
CCCCOC(=O)N/N=C/C=C/c1ccccc1,-88
Cc1cnc(NC(=O)CC2CCCC2)s1,-131
SMILES,aSyn 5UTR act
C/C(=N\Nc1cc(Cl)nc(C)n1)c1ccccc1,-142
CC(=O)Nc1sc(N/N=C/c2ccc(N(C)C)cc2)nc1-c1ccc(C)cc1,-68
COc1cccc(-c2noc(-c3ccoc3C)n2)c1,-212
O=C(Nc1cccc(Cl)c1)OCc1cncs1,-80
COc1ccc(/C(N)=N/OC(=O)CSc2ccccc2)cc1,-162.4
CC(C)(C)c1ccc(C(=O)Nc2ccc(Cl)cc2)cc1,-110
C(=N\Nc1ccccc1)/c1ccc(N2CCOCC2)cc1,-153.7
O=C(/C=C/c1c(F)cccc1Cl)Nc1cccnc1,-111
COc1ccccc1/C=C/C(=O)NC(=S)NC(C)C,-93.2
O=C(c1ccc(Cl)c([N+](=O)[O-])c1)N(c1ccccn1)c1ccccn1,-97.5
CCC(=O)NCCc1nc2cc(NC(=O)c3ccc(F)cc3)ccc2n1C,-122
COc1ccccc1-c1nn2c(=O)cc(C)nc2s1,-72
Cc1csc(N/N=C/c2ccc([N+](=O)[O-])cc2)n1,-148
COc1cc2c(c(OC)c1OC)-c1ccc(OC)c(=O)cc1[C@@H](NC(C)=O)CC2,–
Cn1nnnc1Sc1ncnc2scc(-c3ccc(F)cc3)c12,-88.9
COC(=O)c1ccc(N=Cc2c(C(F)(F)F)[nH]n(C)c2=O)cc1,-64.8
c1ccc(-c2nnc(SCc3cn4ccsc4n3)o2)cc1,-75.2
COc1ccc2[nH]c3c(C)c4ccncc4c(C)c3c2c1,–
Cc1ccc(O)c(NC(=O)c2ccco2)c1,-66.2
CC(=O)Nc1ccccc1C(=O)C(=O)Nc1cccc(Br)c1,-79
Cc1ccc(NC(=O)c2cccc(Cl)c2)nc1,-75.5
Cn1c(=NC(=O)CS(=O)(=O)c2ccccc2)sc2ccccc21,-76
C/C(=N\NC(=O)c1c(C)nc2ccccn12)c1ccc(O)cc1O,–
COc1cc(/C=N/NC(=O)c2cccc([N+](=O)[O-])c2)ccc1OCc1ccccc1,-135
Cc1cc(C2=NNC(=NCCc3ccccc3)SC2)c(C)n1CC1CCCO1 (configuration not stated),-147
SMILES,aSyn 5UTR act
CC(C)c1ccc2nc(N)sc2c1,-107
CC(C)(C)c1ccc(OCc2ccc(C(=O)N3CCOCC3)o2)cc1,-119
O=C(CCCC(=O)c1ccc(F)cc1)c1ccc(F)cc1,-118
COCC(=O)Nc1c(C(=O)Nc2ccccc2OC)oc2ccccc12,-147
Cc1cc(Cl)ccc1OCC(=O)Nc1ccncc1,-81.4
COc1cccc(NC(=O)COc2cc(O)c3c(c2)OC(C)(C)CC3=O)c1,-87
Oc1ccc(N=C/C=C/c2ccc(Br)cc2)cc1-c1nc2ccccc2s1,-106.9
O=C(Nc1cccc(Cl)c1)Nc1ccccc1C(=O)O,-120
CN(C)CCN(C(=O)c1cc(Cl)sc1Cl)c1nc2ccc(F)cc2s1,-93.8
COc1ccc(CNc2nc(Cl)c(C#N)s2)cc1,-95
